Assay results published in PubChem BioAssay.

The compounds below were run on PRMT1 (protein arginine N-methyltransferase 1) (assay: PRMT1 binders on small-molecule microarrays, primary screen, biochemical, small-molecule microarray, 635 nm fluorescence (AID 1088)). Conditions: small-molecule microarray binding, higher = more signal.

SMILES | composite z-score
CCOC(=O)C[C@H]1[C@H](OC(=O)Cc2ccc3c(c2)OCO3)[C@@H](NC(=O)c2ccc3ccccc3c2)c2cc(OCCCO)ccc2N1C(=O)Cc1ccc(OC)cc1 | 0.842
O=C(NCc1ccccc1)c1ccc(Br)cc1[N+](=O)[O-] | 0.54
CC(C)(C)OC(=O)CC[C@]1(C(=O)N2CCCCC2)N=C(c2ccc(OCCCO)cc2)O[C@H]1c1ccccc1 | 1.54
C=CCNC(=O)[C@@H]1[C@H]2C(=O)O[C@H](c3ccccc3)[C@H](c3ccccc3)N2[C@H](c2ccc(OCCO)cc2)[C@@]12C(=O)N(C(=O)OCCOC)c1ccc(C#CC3(O)CCCCCC3)cc12 | 1.56
CCCC=C(CCC)[C@@H](NS(=O)(=O)c1ccc(C(F)(F)F)cc1)c1ccc(-c2ccccc2)cc1 | 1.09
NC(=O)NCC#Cc1ccc2c(c1)[C@]1(C(=O)N2)[C@H](C(=O)N2CCCCCCC2)[C@H]2C(=O)O[C@H](c3ccccc3)[C@H](c3ccccc3)N2[C@@H]1c1ccccc1OCCO | 1.54
C=C[C@H](OC)[C@@H](OC(=O)Nc1ccc(SC)cc1)c1ccc(O)c(F)c1 | 1.22
CO[C@H]1COC(=O)CC=C[C@H](C)COC(=O)[C@@H](OCc2ccccc2)C=C[C@@H]1C | 1.52
CC(C)C[C@@H]1NC(=O)[C@H]2C[C@@H](C(=O)NCCCCCC[N+](C)(C)C)[C@@H](c3ccc(O)cc3)N2C1=O | 0.423
CO[C@H]1COC(=O)[C@@H](C)NC(=O)CC=C[C@@H](C)[C@H](OC)COC(=O)CC=C[C@@H]1C | 1.55
C=CC[C@@]12N=C(c3ccc(OCCCO)cc3)O[C@@H]1c1ccccc1CN(Cc1ccccc1)C2=O | 1.54
